# Measurements taken from PubChem BioAssay (NCATS).
# “And” between values parts separate entries of the source, which are not always exact repeats. Identical values can stand only once. Values without a mark were called inactive. Results filed as inconclusive are left out. Entries that show only a call come without a potency. The source made the active and inactive calls. Unless noted, the call rests on the fitted dose curve; in most records, active means well fitted curve in either direction with a large enough effect (not every such curve was filed as active); inconclusive means small, poorly fitted or top-dose-only effect, or another doubt; inactive means flat fitted curve, though single readings scatter.
# Legend:
# [1] = target: Lysosomal acid glucosylceramidase (Homo sapiens) (UniProt P04062); assay: Glucocerebrosidase-p2 (AID 348; in the data active means potency below about 10 µM; further: potency means the concentration at half of the fitted maximal effect); settings: purified GBA, blue fluorogenic substrate, 40 min
# Procedure, shortened: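 Compounds titrated from 0.6 nM upwards against 0.2 nM enzyme in pH 5.9 citric acid/KH2PO4, taurocholate, tween-20; blue fluorogenic substrate 80 uM, 40 min room temperature, stopped and read Ex 365/Em 440 for AC50.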
# [2] = AP1 Signaling Pathway (AID 357); settings: ME-180 AP-1-bla reporter, EGF-induced, beta-lactamase ratio, 5 h; series mostly up to 17.2 µM;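 further: ME-180 reporter cells stimulated with EGF at its EC50 level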
# Procedure, shortened: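 Read-out was the 460nm/530nm emission ratio (excitation 405nm) after CCF4 loading for 2.5 hours at room temperature. Cells carried an AP-1-driven beta-lactamase reporter, were stimulated with EC50 EGF plus compound for 5 hours, and AC50 values came from titrations.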
# [3] = NFAT Signaling Pathway (AID 444); settings: Jurkat NFAT-bla M1, carbachol, beta-lactamase ratio, 5 h; series mostly up to 17.2 µM;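 further: carbachol stimulus at about its EC50 of 1 µM final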
# Procedure, shortened: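 Jurkat cells carrying an NFAT-driven β-lactamase reporter and co-transfected muscarinic M1 receptor were treated with compound plus carbachol (1 uM final, an EC50 level) for 5 h at 37 °C. CCF4 loading followed for 1 h at RT; 460/530 nm ratio gave %activity.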
# [4] = Stat Signaling Pathway (AID 446); settings: ME-180 SIE beta-lactamase reporter, IL-6 stimulated, 5 h;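 further: ME-180 cervical cancer cells given 40 pM IL-6 alongside compound; SIE-controlled beta-lactamase reporter measured as 460/530 nm FRET emission ratio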
# Procedure, shortened: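 ME-180 cells carrying a SIE-driven beta-lactamase reporter are stimulated with 40 pM IL-6 for 5 h at 37C in the presence of compound. The 460/530 nm FRET substrate ratio is read after 2.5 h at RT. Data are normalised to 300 pM IL-6 and to 125 nM JAK inhibitor controls.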
# [5] = target: Glucocorticoid receptor (Homo sapiens) (UniProt P04150); assay: GR-GFP Redistribution (AID 450;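 active means compounds whose dose series gives a full or clear partial fitted curve of increased nuclear translocation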; further: potency means the concentration at half of the fitted maximal effect); settings: U2OS GR-GFP nuclear translocation, laser cytometry, 2 h
# [6] = target: Glucocorticoid receptor (Homo sapiens) (UniProt P04150); assay: GR-EFC Redistribution (AID 451; calls by dose curve; further: potency means the concentration at half of the fitted maximal effect); settings: CHO-K1 GR-EFC translocation, beta-gal luminescence, 2 h
# Procedure, shortened: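 CHO-K1 cells stably expressing nuclear-localized β-gal enzyme acceptor and GR fused C-terminally to the enzyme donor fragment; ligand-driven nuclear translocation restores β-gal by complementation. Compounds titrated up to 46 uM final, 2 h at 37 °C; luminescence read.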
# [7] = target: Mitogen-activated protein kinase 10 (Mus musculus) (UniProt Q61831); assay: JNK3 AlphaScreen Assay (AID 530); settings: JNK3 lysate, c-Jun phosphorylation; series mostly up to 57.1 µM;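 further: kinase came from lysate of stimulated human HepG2 cells; signal reports phosphorylation of biotinylated GST-cJun 1-79 at Ser73 with 10 µM ATP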
# Procedure, shortened: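 Inhibitors reduce antibody binding to phosphorylated biotin-cJun, lowering AlphaScreen luminescence. Lysates from HepG2 cells pre-activated by IL-1beta plus TNF-alpha supplied JNK3; compounds were titrated.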
# [8] = target: Cytochrome P450 1A2 (Homo sapiens) (UniProt P05177); assay: p450-cyp1a2 (AID 410; calls by dose curve; further: potency means the concentration at half of the fitted maximal effect); settings: recombinant CYP1A2, luciferin-ME demethylation, luminescence; series mostly up to 57 µM
# Procedure, shortened: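 Luminescent readout of luciferin formed from Luciferin-ME by human CYP1A2; data normalized against complete inhibition by 57 uM furafylline. Enzyme 20nM, substrate 100uM at Km, 100mM KPO4 buffer, 60 min reaction at room temperature.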
# [9] = Cell Viability - BJ (AID 421; calls by dose curve;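 further: potency means the concentration at half of the fitted maximal effect; cells exposed to compound for 40 hours at 37 °C before readout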); settings: BJ fibroblast viability, qHTS
# Procedure, shortened: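 Normal human BJ foreskin fibroblasts, 1500/well in complete medium, treated 40 hr at 37 °C. Cellular ATP by CellTiter-Glo luminescence; normalized to DMSO and 100 uM tamoxifen, AC50 from Hill fit.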
# [10] = Cell Viability - Hek293 (AID 427;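 active means compounds whose dose-response curve shows a full or clear partial loss of cell viability, called from curve shape rather than a numeric limit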;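 further: potency means the concentration at half of the fitted maximal effect; cells exposed to compound for 40 hours at 37 °C before reading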); settings: qHTS
# Procedure, shortened: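 HEK293 cells in complete medium were exposed to compound for 40 hr at 37 °C, then cellular ATP was read by CellTiter-Glo luminescence. Data were normalized to DMSO (basal) and 100 uM tamoxifen (100% inhibition), and AC50 came from Hill fits.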
# [11] = Cell Viability - HepG2 (AID 433; calls by dose curve;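 further: potency means the concentration at half of the fitted maximal effect; potency for ATP loss meaning cytotoxicity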); settings: qHTS
# Procedure, shortened: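 Read-out is luciferase-based quantitation of cellular ATP as a measure of viable HepG2 cells after 40 h treatment at 37 °C. Signal decrease is scaled between DMSO-only and 100 uM tamoxifen controls, with AC50 fitted by the Hill equation.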
# [12] = Cell Viability - MRC5 (AID 434; calls by dose curve;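 further: potency means the concentration at half of the fitted maximal effect; potency reflects cytotoxicity seen as loss of intracellular ATP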); settings: MRC5 lung fibroblast viability, qHTS
# Procedure, shortened: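 MRC5 normal human lung fibroblasts (1500/well) were treated with compounds for 40 hr at 37 °C in complete medium, and viable cells were measured as intracellular ATP by CellTiter-Glo luminescence. AC50 came from Hill fits, normalized to DMSO and 100 uM tamoxifen.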
# [13] = Cell Viability - SK-N-SH (AID 435; calls by dose curve;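 further: potency means the concentration at half of the fitted maximal effect; compound exposure lasted 40 h at 37 °C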); settings: SK-N-SH neuroblastoma cell viability qHTS
# Procedure, shortened: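 Luminescent ATP signal served as the viability read-out after 40 hours of compound treatment of human neuroblastoma SK-N-SH cells. Concentration-response data, scaled between DMSO and 100 uM tamoxifen, gave AC50 values by standard Hill modeling.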
# [14] = Cell Viability - N2a (AID 540; active means well fitted curve in the direction sought with a large enough effect; an effect the other way counts as inactive or inconclusive; further: nearly all actives have a fitted effect of over 45% in size); settings: N2a mouse neuroblastoma cell viability; activity change, negative = cytotoxicity: at 92.2 µM (top of the series)
# Procedure, shortened: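 Luminescent ATP signal (CellTiter-Glo, 20 min at room temperature) served as the viability read-out after N2a cells were treated with compounds for 40 hours at 37 °C. Concentration-response data were fitted to the Hill equation for AC50.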
# [15] = Cell Viability - HUV-EC-C (AID 542; active means well fitted curve in the direction sought with a large enough effect; an effect the other way counts as inactive or inconclusive; further: nearly all actives have a fitted effect of over 35% in size); settings: HUV-EC-C endothelial cell viability, qHTS; series mostly up to 92.2 µM
# Procedure, shortened: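 qHTS cytotoxicity: HUV-EC-C, 1000 cells/well, 5 hr settle, compound 40 hr 37 °C, CellTiter-Glo, luminescence. AC50 via Hill equation.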
# [16] = Cell Viability - H-4-II-E (AID 543; active means well fitted curve in the direction sought with a large enough effect; an effect the other way counts as inactive or inconclusive; further: nearly all actives have a fitted effect of over 35% in size); settings: H-4-II-E rat hepatoma viability; series mostly up to 92.2 µM
# Procedure, shortened: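 Luminescent ATP signal (CellTiter-Glo) served as the viability read-out, with cytotoxicity seen as a concentration-dependent ATP drop. Cells were treated for 40 hours in complete medium. AC50 values derive from Hill-equation modelling.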
# [17] = Cell Viability - SH-SY5Y (AID 544; active means well fitted curve in the direction sought with a large enough effect; an effect the other way counts as inactive or inconclusive; further: nearly all actives have a fitted effect of over 55% in size); settings: SH-SY5Y neuroblastoma cell viability; viability change, negative = cytotoxic: at 92.2 µM (top of the series)
# Procedure, shortened: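 Luminescent ATP read-out (CellTiter-Glo) measures loss of viable SH-SY5Y neuroblastoma cells after 40 hr compound exposure at 37 °C. AC50 values derive from standard Hill modelling of qHTS concentration-response data.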
# [18] = Cell Viability - Renal Proximal Tubule (AID 545; active means well fitted curve in the direction sought with a large enough effect; an effect the other way counts as inactive or inconclusive; further: nearly all actives have a fitted effect of over 40% in size); settings: renal proximal tubule cells viability, primary cells of rat origin; activity change, negative = cytotoxicity: at 91.7 µM (top of the series)
# Procedure, shortened: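 Luminescent ATP signal (CellTiter-Glo) served as the viability read-out after 40 hr compound exposure of freshly isolated rat proximal tubule cells at 37 °C. Concentration-dependent ATP loss was fitted with the Hill equation to give AC50.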
# [19] = Cell Viability - Mesenchymal (AID 546; active means well fitted curve in the direction sought with a large enough effect; an effect the other way counts as inactive or inconclusive;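 further: cells exposed to compound for 40 hours before reading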); settings: mesenchymal cells viability, qHTS; activity change, negative = cytotoxicity: at 91.7 µM (top of the series)
# Procedure, shortened: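 Normal human renal glomerulus-derived kidney mesenchymal cells, 1000 per well in complete medium, were treated with compounds for 40 hr at 37 °C. Viability was read as intracellular ATP by CellTiter-Glo luminescence; AC50 values came from Hill-equation fits of qHTS concentration-response data.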
# [20] = Cell Viability - Jurkat (AID 426;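 active means dose-dependent loss of cell ATP signal giving a full or clear fitted curve, ranked by lower potency value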; further: potency means the concentration at half of the fitted maximal effect); settings: qHTS
# Procedure, shortened: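 qHTS, 1536-well; Jurkat E6-1, 5000 cells/well, complete medium; cpd 40 hr, 37 °C; CellTiter-Glo 20 min RT; luminescence. AC50 by Hill fit.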
# Chain of Glucocorticoid receptor (Homo sapiens) (P04150 whole entry, looked up, the tested form may be a part): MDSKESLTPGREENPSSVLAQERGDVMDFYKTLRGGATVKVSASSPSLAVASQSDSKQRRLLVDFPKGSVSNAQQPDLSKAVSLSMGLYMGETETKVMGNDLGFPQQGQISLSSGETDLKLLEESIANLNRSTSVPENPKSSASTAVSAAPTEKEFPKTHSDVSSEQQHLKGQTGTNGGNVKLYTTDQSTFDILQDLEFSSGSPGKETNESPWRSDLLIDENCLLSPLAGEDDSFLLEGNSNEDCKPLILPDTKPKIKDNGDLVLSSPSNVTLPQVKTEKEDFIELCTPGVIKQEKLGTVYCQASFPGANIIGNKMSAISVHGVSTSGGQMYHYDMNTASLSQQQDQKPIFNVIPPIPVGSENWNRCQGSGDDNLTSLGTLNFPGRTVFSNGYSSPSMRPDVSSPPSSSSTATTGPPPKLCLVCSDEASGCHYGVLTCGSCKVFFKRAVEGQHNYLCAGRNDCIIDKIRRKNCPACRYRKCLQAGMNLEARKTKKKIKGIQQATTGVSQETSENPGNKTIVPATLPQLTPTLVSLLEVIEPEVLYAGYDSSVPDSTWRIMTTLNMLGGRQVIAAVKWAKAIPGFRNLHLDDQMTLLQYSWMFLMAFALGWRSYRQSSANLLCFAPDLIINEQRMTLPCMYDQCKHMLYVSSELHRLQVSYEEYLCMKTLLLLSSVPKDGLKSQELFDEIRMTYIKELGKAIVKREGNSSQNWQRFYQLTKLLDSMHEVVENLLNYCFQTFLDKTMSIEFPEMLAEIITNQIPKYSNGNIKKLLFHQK
# Chain of Cytochrome P450 1A2 (Homo sapiens) (P05177 whole entry, looked up): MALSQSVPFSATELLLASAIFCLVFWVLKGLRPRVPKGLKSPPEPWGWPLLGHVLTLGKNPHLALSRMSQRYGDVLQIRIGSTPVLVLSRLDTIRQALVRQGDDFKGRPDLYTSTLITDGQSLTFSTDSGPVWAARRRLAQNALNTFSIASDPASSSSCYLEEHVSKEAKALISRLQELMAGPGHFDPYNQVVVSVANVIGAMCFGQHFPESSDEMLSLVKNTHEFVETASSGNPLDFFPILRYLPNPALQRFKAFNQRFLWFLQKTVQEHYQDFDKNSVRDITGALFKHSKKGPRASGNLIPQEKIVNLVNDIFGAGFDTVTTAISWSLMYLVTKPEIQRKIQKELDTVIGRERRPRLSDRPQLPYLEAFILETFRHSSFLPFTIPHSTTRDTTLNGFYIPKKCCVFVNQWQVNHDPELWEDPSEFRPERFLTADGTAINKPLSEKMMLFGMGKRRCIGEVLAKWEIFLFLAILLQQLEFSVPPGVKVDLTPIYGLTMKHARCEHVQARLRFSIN
# Chain of Lysosomal acid glucosylceramidase (Homo sapiens) (P04062 whole entry, looked up): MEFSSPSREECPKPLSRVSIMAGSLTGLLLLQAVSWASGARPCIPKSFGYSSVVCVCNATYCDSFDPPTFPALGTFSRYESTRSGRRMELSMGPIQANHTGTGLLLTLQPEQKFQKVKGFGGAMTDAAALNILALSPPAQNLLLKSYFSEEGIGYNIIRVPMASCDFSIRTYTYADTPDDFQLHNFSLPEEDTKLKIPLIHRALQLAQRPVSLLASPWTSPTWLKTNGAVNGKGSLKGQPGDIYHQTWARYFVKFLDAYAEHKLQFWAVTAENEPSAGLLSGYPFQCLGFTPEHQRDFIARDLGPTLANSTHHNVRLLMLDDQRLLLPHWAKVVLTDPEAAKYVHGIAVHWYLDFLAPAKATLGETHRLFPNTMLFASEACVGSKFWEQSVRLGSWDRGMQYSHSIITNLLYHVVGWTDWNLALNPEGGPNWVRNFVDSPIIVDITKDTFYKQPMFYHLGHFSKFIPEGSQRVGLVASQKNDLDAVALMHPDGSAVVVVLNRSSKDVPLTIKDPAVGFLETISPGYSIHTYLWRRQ
compound,measurement,setting,value
O=C(O)CCc1nc(-c2ccccc2)c(-c2ccccc2)o1,Potency,[1],> 11.4 µM
same,outcome,[2],inactive
same,outcome,[3],inactive
same,"activity, negative = inhibition",[4]; at 7.69 µM (top of the series),5.68%
same,"activity, negative = inhibition",[4]; at 17.2 µM (top of the series),-0.803%
same,"activity, negative = inhibition",[4]; at 38 µM (top of the series),-12.8%
same,Potency,[5],> 46 µM and > 20.6 µM
same,Potency,[6],> 46 µM and > 20.6 µM and > 9.22 µM
same,outcome,[7],inactive
c1cc(-c2sc(-c3ccncc3)c(-c3ccncc3)c2-c2ccncc2)ccn1,Potency,[1],> 11.4 µM
same,outcome,[2],inactive
same,Potency,[8],3.16 µM (active)
same,outcome,[3],inactive
same,"activity, negative = inhibition",[4]; at 7.69 µM (top of the series),7.72%
same,Potency,[5],> 46 µM
same,Potency,[6],> 9.22 µM
same,"activity change, negative = inhibition",[7],-6.48% [at 11.4 µM]
COc1ccc(-c2coc3cc(O)cc(O)c3c2=O)cc1,outcome,[2],inactive
same,Potency,[8],3.98 µM (active)
same,outcome,[3],inactive
same,"activity, negative = inhibition",[4]; at 17.2 µM (top of the series),5.25%
same,Potency,[5],> 46 µM and > 20.6 µM
same,Potency,[6],> 46 µM
same,outcome,[7],inactive
C[N+](C)(C)CCCCCC[N+](C)(C)C,outcome,[2],inactive
same,Potency,[8],inactive
same,outcome,[3],inactive
same,"activity, negative = inhibition",[4]; at 17.2 µM (top of the series),8.45%
same,"activity, negative = inhibition",[4]; at 38 µM (top of the series),9.91%
same,outcome,[7],inactive
NCCS,outcome,[2],inactive
same,Potency,[8],inactive
same,outcome,[3],inactive
same,"activity, negative = inhibition",[4]; at 38 µM (top of the series),-9.49%
same,outcome,[7],inactive
CCN1CCC[C@H]1CNC(=O)c1cc(S(N)(=O)=O)ccc1OC,outcome,[2],inactive
same,Potency,[8],inactive
same,outcome,[3],inactive
same,"activity, negative = inhibition",[4]; at 17.2 µM (top of the series),8.96%
same,Potency,[5],> 20.6 µM and > 46 µM
same,Potency,[6],> 20.6 µM and > 46 µM
same,outcome,[7],inactive
CCCCC1C(=O)N(c2ccccc2)N(c2ccccc2)C1=O,outcome,[2],inactive
same,Potency,[8],inactive
same,Potency,[9],> 92 µM
same,Potency,[10],> 92 µM
same,Potency,[11],> 92 µM
same,Potency,[12],> 92 µM
same,Potency,[13],> 92 µM
same,outcome,[3],inactive
same,"activity, negative = inhibition",[4]; at 17.2 µM (top of the series),-15.3%
same,"activity, negative = inhibition",[4]; at 38 µM (top of the series),-22.4%
same,Potency,[5],> 46 µM and > 20.6 µM
same,Potency,[6],> 46 µM
same,outcome,[7],inactive
same,Potency,[14],inactive
same,Potency,[15],inactive
same,Potency,[16],inactive
same,Potency,[17],inactive
same,Potency,[18],inactive
same,Potency,[19],inactive
O=C1NC(=O)C(c2ccccc2)(c2ccccc2)N1,outcome,[2],inactive
same,Potency,[8],inactive
same,Potency,[9],> 92 µM
same,Potency,[20],> 92 µM
same,Potency,[10],> 92 µM
same,Potency,[11],> 92 µM
same,Potency,[12],> 92 µM
same,Potency,[13],> 92 µM
same,outcome,[3],inactive
same,"activity, negative = inhibition",[4]; at 17.2 µM (top of the series),-0.146%
same,"activity, negative = inhibition",[4]; at 38 µM (top of the series),-3.08%
same,Potency,[5],> 46 µM and > 20.6 µM
same,Potency,[6],> 46 µM
same,outcome,[7],inactive
same,Potency,[14],inactive
same,Potency,[15],inactive
same,Potency,[16],inactive
same,Potency,[17],inactive
same,Potency,[18],inactive
same,Potency,[19],inactive
CCN(CC)CCOC(=O)c1ccc(N)cc1,outcome,[2],inactive
same,Potency,[8],inactive
same,"activity, negative = inhibition",[4]; at 17.2 µM (top of the series),13%
same,"activity, negative = inhibition",[4]; at 38 µM (top of the series),-13.6%
same,outcome,[7],inactive
COCCCCC(=NOCCN)c1ccc(C(F)(F)F)cc1,outcome,[2],inactive
same,Potency,[8],158 nM (active) and 39.8 nM (active) and 15.8 nM (active)
same,outcome,[3],inactive
same,"activity, negative = inhibition",[4]; at 17.2 µM (top of the series),-3.51%
same,"activity, negative = inhibition",[4]; at 38 µM (top of the series),-10.7%
same,Potency,[5],> 46 µM and > 20.6 µM
same,Potency,[6],> 46 µM and > 20.6 µM
COc1ccccc1N1CCN(CCCNc2cc(=O)n(C)c(=O)n2C)CC1,outcome,[2],inactive
same,Potency,[8],inactive
same,outcome,[3],inactive
same,"activity, negative = inhibition",[4]; at 17.2 µM (top of the series),-0.455%
same,"activity, negative = inhibition",[4]; at 38 µM (top of the series),1.93%
same,outcome,[7],inactive
CCN(CC)CCNC(=O)c1ccc(N)cc1,outcome,[2],inactive
same,outcome,[3],inactive
same,"activity, negative = inhibition",[4]; at 17.2 µM (top of the series),5.34% and 0.638%
same,"activity, negative = inhibition",[4]; at 38 µM (top of the series),3.95%
same,outcome,[7],inactive
